Assay results taken from PubChem BioAssay (NCATS).
Inconclusive results are not listed. The source made the active and inactive calls. Unless noted, calls follow the shape of the dose curve; as a rule, active = well fitted curve in the direction sought with a large enough effect; inconclusive = small, poorly fitted or top-dose-only effect, or another doubt; inactive = no such curve, though single readings can be large; an effect the other way counts as inactive or inconclusive.

Legend:
[1] = target: DNA repair nuclease/redox regulator APEX1 (Homo sapiens) (UniProt P27695); assay: qHTS Validation Assay for Inhibitors of the Human Apurinic/apyrimidinic Endonuclease 1 (APE1) (AID 1705; also: potency is read from the fitted curve at half-maximal effect)
DNA repair nuclease/redox regulator APEX1 (Homo sapiens), sequence (P27695 whole entry, looked up): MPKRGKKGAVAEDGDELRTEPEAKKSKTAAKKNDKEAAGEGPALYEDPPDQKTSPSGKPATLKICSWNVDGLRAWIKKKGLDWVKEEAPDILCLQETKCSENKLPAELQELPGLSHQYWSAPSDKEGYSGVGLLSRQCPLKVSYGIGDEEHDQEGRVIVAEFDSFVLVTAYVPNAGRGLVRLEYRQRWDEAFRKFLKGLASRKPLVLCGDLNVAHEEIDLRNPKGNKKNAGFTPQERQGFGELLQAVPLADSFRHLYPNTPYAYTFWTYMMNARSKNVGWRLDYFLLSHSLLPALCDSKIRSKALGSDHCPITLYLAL
In short: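 Human APE1 was preincubated with compound for 15 min at room temperature, then 50 nM (final) THF-abasic double-stranded DNA substrate bearing 5'-TAMRA and 3'-BHQ-2 was added. Incision-driven fluorescence rise (ex 525/em 598 nm) was read kinetically.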

[2] = Counterscreen for APE1 Inhibitors: Fluorescent Dye Displacement Validation Assay (AID 1707); also: potency is read from the fitted curve at half-maximal effect
In short: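 Endpoint fluorescence read at 480 nm excitation / 540 nm emission; DNA-binding compounds lower signal by displacing 250 nM Thiazole Orange from 50 nM dsDNA containing a tetrahydrofuran abasic site, Tris-HCl pH7.5 buffer with NaCl and MgCl2.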

[3] = target: Endonuclease 4 (Escherichia coli (strain K12)) (UniProt P0A6C1); assay: Counterscreen for APE1 Inhibitors: qHTS Validation Assay for Inhibitors of Endonuclease IV (AID 1708)
In short: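 Measured as reaction progress, the fluorescence gain between first and third kinetic reads after adding 50 nM TAMRA/BHQ-2 THF duplex to 2 nM enzyme preincubated 15 min with compound; 2 mM MgCl2, pH 7.5.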

[4] = qHTS for differential inhibitors of proliferation of Plasmodium falciparum line 7G8 (AID 1815);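 also: parasite growth measured after three days of incubation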; also: potency is read from the fitted curve at half-maximal effect
[5] = qHTS for differential inhibitors of proliferation of Plasmodium falciparum line GB4 (AID 1816); settings: Potency: Plasmodium falciparum GB4 proliferation inhibition;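 also: parasite growth measured after 72 h incubation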; also: potency is read from the fitted curve at half-maximal effect
[6] = qHTS for differential inhibitors of proliferation of Plasmodium falciparum line 3D7 (AID 1876); also: potency is read from the fitted curve at half-maximal effect
[7] = qHTS for differential inhibitors of proliferation of Plasmodium falciparum line D10 (AID 1877);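 also: parasites grown with compound for 72 h before DNA staining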; also: potency is read from the fitted curve at half-maximal effect
[8] = qHTS for differential inhibitors of proliferation of Plasmodium falciparum line Dd2 (AID 1882); settings: Potency: Plasmodium falciparum Dd2 proliferation inhibition; also: nearly all actives have a fitted effect of over 65% in size; also: potency is read from the fitted curve at half-maximal effect
In short: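 RBC culture, 0.3% parasitemia / 2.5% Hct final; cpd added by pin tool in DMSO; 72 h, 37 C, 5% CO2; lysis buffer + SYBR Green I, o/n RT dark; FI 485/535; norm. to artemisinin 0.29 uM and DMSO.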

[9] = qHTS for differential inhibitors of proliferation of Plasmodium falciparum line W2 (AID 1883); settings: Potency: Plasmodium falciparum W2 proliferation inhibition;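 also: parasites grown with compound for 72 h before lysis and staining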; also: potency is read from the fitted curve at half-maximal effect
[10] = qHTS for differential inhibitors of proliferation of Plasmodium falciparum line HB3 (AID 1886); settings: Potency: Plasmodium falciparum HB3 proliferation inhibition;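 also: parasites grown with compound for 72 h before SYBR Green readout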; also: potency is read from the fitted curve at half-maximal effect
[11] = target: Ferritin light chain (Equus caballus) (UniProt P02791); assay: qHTS Validation Assay for Identification of Novel General Anesthetics (AID 2323); also: series mostly up to about 77 µM
Ferritin light chain (Equus caballus), sequence (P02791 2-175 limits assumed): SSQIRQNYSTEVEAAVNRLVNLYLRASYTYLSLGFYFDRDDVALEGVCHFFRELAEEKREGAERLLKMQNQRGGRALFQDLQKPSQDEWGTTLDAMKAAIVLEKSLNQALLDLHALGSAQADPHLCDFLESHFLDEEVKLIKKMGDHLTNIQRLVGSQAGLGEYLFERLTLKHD
In short: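 Competitive displacement of profluorescent 1-aminoanthracene (1-AMA, 50% saturated solution in PBS) from 10 uM horse-spleen apoferritin. Compounds incubated 10 min at room temperature; fluorescence read at 380 nm excitation/535 nm emission, normalized to free 1-AMA and complex, fitted with four-parameter Hill equation.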

[12] = target: ATP-dependent DNA helicase Q1 (Homo sapiens) (UniProt P46063); assay: qHTS Validation Assay for Inhibitors of RecQ-Like Dna Helicase 1 (RECQ1) (AID 2353)
ATP-dependent DNA helicase Q1 (Homo sapiens), sequence (P46063 whole entry, looked up): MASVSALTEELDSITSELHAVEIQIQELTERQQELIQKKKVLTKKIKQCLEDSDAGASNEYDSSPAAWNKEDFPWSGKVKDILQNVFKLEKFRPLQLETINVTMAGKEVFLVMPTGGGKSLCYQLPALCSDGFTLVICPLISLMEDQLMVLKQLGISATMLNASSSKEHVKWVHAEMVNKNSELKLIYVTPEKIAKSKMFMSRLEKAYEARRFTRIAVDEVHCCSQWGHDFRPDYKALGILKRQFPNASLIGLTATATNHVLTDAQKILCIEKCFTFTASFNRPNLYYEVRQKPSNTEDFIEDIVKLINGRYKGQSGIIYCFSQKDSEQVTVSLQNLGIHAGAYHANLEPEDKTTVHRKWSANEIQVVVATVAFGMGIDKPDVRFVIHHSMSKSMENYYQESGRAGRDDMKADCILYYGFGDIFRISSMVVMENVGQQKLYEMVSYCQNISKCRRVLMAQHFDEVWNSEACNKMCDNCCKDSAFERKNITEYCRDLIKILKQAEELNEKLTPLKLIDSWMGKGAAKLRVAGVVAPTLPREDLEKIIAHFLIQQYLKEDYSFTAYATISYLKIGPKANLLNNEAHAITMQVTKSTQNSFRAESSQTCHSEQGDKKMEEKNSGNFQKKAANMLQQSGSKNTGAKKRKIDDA
In short: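 RECQ1T1 50 nM; forked duplex (20 bp + 30-nt ss tails) 200 nM, ATP 2 mM final; pH 8.0, 2 mM MgCl2, 2.5 ug/ml poly(dI-dC); 15 min compound preincubation; discontinuous kinetic read over 2 h at RT.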

[13] = target: RecQ-like DNA helicase BLM (Homo sapiens) (UniProt P54132); assay: qHTS Validation Assay for Inhibitors of Bloom's syndrome helicase (BLM) (AID 2364)
RecQ-like DNA helicase BLM (Homo sapiens), sequence (P54132 whole entry, looked up): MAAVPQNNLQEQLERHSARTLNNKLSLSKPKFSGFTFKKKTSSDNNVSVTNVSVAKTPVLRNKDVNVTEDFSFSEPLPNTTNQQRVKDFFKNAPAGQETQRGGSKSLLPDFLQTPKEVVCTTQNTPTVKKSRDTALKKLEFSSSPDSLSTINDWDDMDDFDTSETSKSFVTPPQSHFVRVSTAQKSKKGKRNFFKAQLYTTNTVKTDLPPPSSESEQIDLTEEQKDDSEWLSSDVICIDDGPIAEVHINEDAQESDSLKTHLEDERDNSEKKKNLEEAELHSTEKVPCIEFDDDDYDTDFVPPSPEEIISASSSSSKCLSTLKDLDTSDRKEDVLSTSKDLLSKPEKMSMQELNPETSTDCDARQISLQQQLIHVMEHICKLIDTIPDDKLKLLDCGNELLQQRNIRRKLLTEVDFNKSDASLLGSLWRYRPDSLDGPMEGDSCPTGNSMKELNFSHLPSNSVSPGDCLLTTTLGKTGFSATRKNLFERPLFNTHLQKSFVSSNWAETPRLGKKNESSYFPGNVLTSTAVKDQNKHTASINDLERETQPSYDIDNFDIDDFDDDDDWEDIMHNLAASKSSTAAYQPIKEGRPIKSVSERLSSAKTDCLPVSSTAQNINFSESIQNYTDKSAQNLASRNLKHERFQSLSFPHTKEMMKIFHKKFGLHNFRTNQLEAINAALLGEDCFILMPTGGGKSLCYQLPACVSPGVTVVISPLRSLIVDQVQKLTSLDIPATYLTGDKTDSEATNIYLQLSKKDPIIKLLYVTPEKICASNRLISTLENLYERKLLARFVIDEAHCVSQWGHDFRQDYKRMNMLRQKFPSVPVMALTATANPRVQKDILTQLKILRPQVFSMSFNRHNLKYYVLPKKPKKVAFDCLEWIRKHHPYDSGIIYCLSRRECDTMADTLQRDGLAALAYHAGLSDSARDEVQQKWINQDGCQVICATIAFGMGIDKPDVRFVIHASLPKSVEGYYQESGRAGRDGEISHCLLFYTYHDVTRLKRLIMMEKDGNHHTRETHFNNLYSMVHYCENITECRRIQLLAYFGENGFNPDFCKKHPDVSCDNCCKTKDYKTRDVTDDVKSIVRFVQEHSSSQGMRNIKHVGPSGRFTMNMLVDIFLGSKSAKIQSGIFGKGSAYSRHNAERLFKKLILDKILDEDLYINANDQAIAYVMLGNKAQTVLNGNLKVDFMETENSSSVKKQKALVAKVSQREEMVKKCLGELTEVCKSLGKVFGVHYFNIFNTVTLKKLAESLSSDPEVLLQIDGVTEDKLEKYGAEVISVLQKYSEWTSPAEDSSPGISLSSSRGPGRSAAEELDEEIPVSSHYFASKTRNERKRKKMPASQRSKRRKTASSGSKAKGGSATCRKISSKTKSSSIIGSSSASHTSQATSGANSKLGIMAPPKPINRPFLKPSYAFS
In short: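 BLM 50 nM in 25 mM Tris-HCl pH 8.0, 5 mM NaCl, 2 mM MgCl2, 1 mM DTT, 0.01% Tween-20, 2.5 ug/ml poly(dI-dC); 15 min cpd preinc, RT. Start: 200 nM forked DNA + 2 mM ATP (final). TAMRA read, 2 reads 2 h apart.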

[14] = Cytometric Cell-Based qHTS for Inhibitors of the mTORC1 Signaling Pathway in MEF (Tsc2-/-, p53-/-) Cells (AID 2660);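 also: Tsc2 and p53 null MEFs carrying empty vector with compound for 24 h; percent of cells above a phospho-rpS6 to PI ratio cutoff in each well; series mostly up to about 38 µM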
In short: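 Cells are plated, treated with compound for 24 hrs at 37 degree Celsius, then fixed, blocked and immunostained for phospho-rpS6 Ser235/236. Propidium iodide counterstain follows. Per-well % positive cells is derived from the PI-normalized phospho-S6 signal.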

[15] = High Content Imaging Cell-Based qHTS for Inhibitors of the mTORC1 Signaling Pathway in MEF Cells (AID 2667); also: potency is read from the fitted curve at half-maximal effect
In short: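 Fixed-cell imaging of phospho-S6 (Ser235/236, Alexa-488) after 24 hrs of compound treatment at 37 degree Celsius. Signal was normalized to Hoechst, and thresholds from the highest and lowest wells split cells into % active versus % non-active.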

[16] = Cytometry Cell-Based qHTS for Inhibitors of the mTORC1 Signaling Pathway in MEF cells (AID 2668); also: potency is read from the fitted curve at half-maximal effect
In short: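 WT MEFs (Tsc2-/-, p53-/- stably re-expressing WT Tsc2) in DMEM + 10% FBS received compounds 24 hrs after plating, for 24 hrs at 37 degree Celsius. Fixed cells stained with Alexa-488 anti-phospho-rpS6 Ser235/236 and propidium iodide; laser-scanning cytometry read-out.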

[17] = Validation screen for small molecules that induce DNA re-replication in MCF 10A normal breast cells (AID 463097); also: nearly all actives have a fitted effect of over 60% in size; also: potency is read from the fitted curve at half-maximal effect
In short: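 Readout: Hoechst nuclear fluorescence intensity, 405 ex / 500-530 em, by scanning plate imager; re-replication scored as increase in nuclei with elevated DNA content. Cells exposed to compound 48 hr, 37 C, 5% CO2 beforehand.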

[18] = High Content Imaging Cell-Based qHTS for Inhibitors of the mTORC1 Signaling Pathway in MEF (Tsc2-/-, p53-/-) Cells (AID 2666);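 also: percent of cells scored positive for phospho-rpS6 Ser235/236 immunostaining by imaging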
In short: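 Inhibition of rpS6 phosphorylation is measured by immunofluorescence imaging in empty-vector Tsc2-/-, p53-/- mouse embryonic fibroblasts after 24 hrs compound exposure at 37 degree Celsius. Results are reported as % positive cells per well.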

[19] = qHTS Assay for Modulators of Human Peripheral Myelin Protein 22 (PMP22) Expression/Activity (AID 1967; active = well fitted curve in the direction sought with a large enough effect in the signal ratio; the % refers to the signal ratio)
In short: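 MSC80 mouse Schwann cells stably carrying Pmp22 promoter–green click beetle luciferase plus EF-alpha–red luciferase control were dosed for 24h at 37 °C. Dual-colour luminescence was filter-overlap corrected; %Activity came from green/red ratio versus untreated cells.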

[20] = qHTS Assay for Identification of Small Molecule Inducers of Hypoxia Response (AID 2120; active = well fitted curve in the direction sought with a large enough effect in the signal ratio, with a control signal flat, not every such curve was filed as active; the % refers to the signal ratio)
In short: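 HRE-bla ME-180, 2500 cells/well, 0.5% dialyzed FBS medium; cpd titration, 17 h 37 degrees C; CCF4 2.5 h RT; Ex 405, Em 460/530 ratio -> %Activity, AC50.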

Measured: Potency

O=C(c1ccc(F)cc1)C1CCN(CCn2c(=O)[nH]c3ccccc3c2=O)CC1
active: [4] 3.16 µM | [5] 5.62 µM | [6] 7.08 µM | [7] 3.98 µM | [8] 6.31 µM | [9] 1.58 µM | [10] 3.98 µM
not listed: [18] | [19] | [20]
inactive: all other assays above

COc1ccc2[nH]cc(CCNC(C)=O)c2c1
not listed: [13] | [19] | [20]
inactive: all other assays above

O=C1N(c2ccccc2)c2ccccc2C1(Cc1ccncc1)Cc1ccncc1
active: [4] 8.91 µM | [5] 12.6 µM | [9] 10 µM | [10] 11.2 µM
not listed: [6] | [7] | [20]
inactive: all other assays above

NC12CC3CC(CC(C3)C1)C2
active: [5] 11.2 µM | [9] 6.31 µM
not listed: [4] | [8] | [13] | [19] | [20]
inactive: all other assays above

O=c1c(-c2ccc(O)cc2)coc2cc(O)cc(O)c12
not listed: [4] | [5] | [6] | [9] | [11] | [13] | [18] | [19]
inactive: all other assays above

Cc1cc(C(C)(C)C)c(O)c(C)c1CC1=NCCN1
active: [9] 12.6 µM
not listed: [4] | [5] | [6] | [7] | [10] | [13] | [19] | [20]
inactive: all other assays above

Cn1ccc2cc3c(cc21)CCN3C(=O)Nc1cccnc1
active: [4] 10 µM | [5] 11.2 µM | [9] 10 µM | [10] 12.6 µM
not listed: [6] | [7] | [8] | [13] | [19] | [20]
inactive: all other assays above

CC1COc2c(N3CCN(C)CC3)c(F)cc3c(=O)c(C(=O)O)cn1c23 (stereo unspecified)
active: [9] 14.1 µM
not listed: [4] | [5] | [6] | [7] | [10] | [11] | [20]
inactive: all other assays above

CN1CCN(C2=Nc3cc(Cl)ccc3Nc3ccccc32)CC1
inactive: [1] | [2] | [3] | [11] | [12] | [14] | [18] | [15] | [16] | [17]

Cc1cn([C@H]2C=C[C@@H](CO)O2)c(=O)[nH]c1=O
not listed: [3] | [13] | [19] | [20]
inactive: all other assays above

CC[N+](CC)(CC)CCOc1cccc(OCC[N+](CC)(CC)CC)c1OCC[N+](CC)(CC)CC
not listed: [3] | [18] | [19] | [20]
inactive: all other assays above

CN1CCN2c3ccccc3Cc3ccccc3C2C1 (stereo unspecified)
active: [4] 10 µM | [5] 12.6 µM | [8] 7.08 µM | [9] 5.62 µM | [10] 12.6 µM
not listed: [6] | [7] | [13] | [18] | [19] | [20]
inactive: all other assays above

Nc1nc2c(ncn2COC(CO)CO)c(=O)[nH]1
not listed: [3] | [13] | [18] | [19] | [20]
inactive: all other assays above

COc1ccc(C2CNC(=O)C2)cc1OC1CCCC1 (stereo unspecified)
not listed: [4] | [9] | [13] | [20]
inactive: all other assays above

COC(=O)Nc1nc2ccc(C(=O)c3cccs3)cc2[nH]1
inactive: [1] | [2] | [3] | [8] | [11] | [12] | [15]
active: [17] 158 nM

CS(=O)(=O)Nc1ccc([N+](=O)[O-])cc1Oc1ccccc1
active: [1] 39.8 µM
not listed: [5] | [9] | [13] | [18] | [19] | [20]
inactive: all other assays above

O=C(Nc1ccc([N+](=O)[O-])cc1Cl)c1cc(Cl)ccc1O
inactive: [1] | [12] | [14] | [18]
active: [2] 3.98 µM | [4] 1 µM | [5] 0.708 µM | [6] 0.794 µM | [7] 1 µM | [8] 1.41 µM | [9] 0.794 µM | [10] 0.794 µM | [15] 2.07 µM | [16] 1.17 µM | [17] 316 nM
